Data as given in PubChem BioAssay AID2069 (Sanford-Burnham Center for Chemical Genomics, 2009).
Out of some 1,200 compounds screened, about 210 (18%) were called active. Only a sample is shown. Unmarked numbers belong to inactive results. No stated cut-off is given here; in the data, active means inhibition above about 30%; inactive means the rest.

assay: HTRF signal interference by compounds, confirmation, artefact control for SUMOylation inhibitor project, biochemical, uHTS (AID 2069); conditions: HTRF interference counterscreen, fluorescence, at 35 µM, active compounds read high

SMILES | inhibition
CCOc1ccc(NC(=S)Nc2cccc3ccccc23)cc1 | -13.5%
O=C1C=C(Nc2ccccc2)c2ccccc2C1=O | -24.5%
COc1ccc(CN2C(=O)Cc3c2nc(N)c2c(N)nc(N4CCOCC4)c(C#N)c32)cc1 | 42.5% (active)
Cc1nc2ccccc2c(=O)n1/N=C/c1ccc(O)c(O)c1O | 7.15%
COc1ccc(-n2c(N)c(C(=O)NCc3ccco3)c3nc4ccccc4nc32)cc1OC | 11.5%
Cc1oc2c(c(C)cc3oc(=O)c(CC(=O)NCC(=O)NCC(=O)NCC(C)O)c(C)c32)c1C (configuration not stated) | 47.8% (active)
COc1ccc2c(c1)CC/C(=C\C=C\c1ccccc1)C2=O | 6.1%
CC(=O)C1C(=O)C=C(c2ccco2)CC1c1ccccc1 (configuration not stated) | 0.4%
Cc1ccc(NC(=O)CSc2nnc(-c3ccco3)c(-c3ccco3)n2)cc1 | 0.35%
COc1cc(O)c(NC(C)=O)c2nonc12 | 6.2%
C/C(=N\OCc1nc2ccccc2c(=O)n1/N=C/c1cc(C)cc([N+](=O)[O-])c1O)c1ccccc1 | -17%
O=C(Cc1ccccc1)Nc1nnc(-c2ccco2)s1 | 13.9%
Cc1[nH][nH]c(=O)c1C(c1c(C)[nH][nH]c1=O)c1cn(C)c2ccccc12 | -22.4%
CCCCn1c(NC(=O)c2ccccc2Cl)c(C#N)c2nc3ccccc3nc21 | 20.8%
COc1ccc(C(=O)Nc2ccc(-c3nnn(CC(=O)N4CCN(C(=O)c5ccco5)CC4)n3)cc2)cc1 | 25.6%
CCOc1cc(CNc2ccc(N3CCN(C(C)=O)CC3)cc2)cc(Br)c1OC | -8.4%
Nc1c(C(=O)Nc2ccccc2)sc2nc(-c3ccco3)ccc12 | 50.1% (active)
COc1ccc2nc3cccc(OC)c3nc2c1 | 11.7%
Nc1ccc2c(c1)sc1ccccc12 | -9.65%
COc1cccc(-c2nc(SCC(=O)Nc3nc(-c4ccccc4)c(C)s3)[nH]c(=O)c2C#N)c1 | -0.65%
Cc1ccc(NC(=S)Nc2cccc3ccccc23)cc1F | -5.85%

SMILES | inhibition
COc1ccccc1NC(=O)Nc1ccnn1Cc1cccs1 | 63.1% (active)
CCOc1cc(/C=N/N=C(\N)c2nonc2N)cc(Br)c1OCc1cccc2ccccc12 | 0.3%
Oc1ccc(NCc2ccccc2OCc2ccccc2F)cc1 | -9.2%
S=C(Nc1ccc2nsnc2c1)N1CCCCCC1 | 6.8%
NNC(=O)c1oc2nc(-c3cccs3)cc(-c3ccco3)c2c1N | 12.8%
N#Cc1c2ccc(OCC(N)=O)cc2n2ccccc12 | 35.8% (active)
COc1ccc(-c2nc3c(c(SCC(=O)Nc4cccc(O)c4)n2)Cc2c(CO)cnc(C)c2O3)cc1 | -1.05%
COc1ccc(OC)c2c1C(=O)c1ccccc1C2=O | 42.9% (active)
O=[N+]([O-])c1cc(C=Nc2cccc3c(O)cccc23)ccc1Cl | -17.1%
CC(=O)Oc1ccc2c(C)c(CC(C)O)c(=O)oc2c1 (configuration not stated) | 42.2% (active)
CCc1cc2c(=O)c(Oc3ccccc3F)c(C)oc2c(CN(C)C)c1O | 62.9% (active)
CCOC(=O)N1CCN(C(=O)c2cccn3c(=O)c4cc(Br)ccc4nc23)CC1 | 49.9% (active)
CCOc1ccc(NC(=S)Nc2ccc3nsnc3c2)cc1 | 19.4%
CCOC(=O)c1c(C)oc2c1C(=O)c1ccccc1C2=O | 1.65%
O=C1OC(Nc2ccc3ncccc3c2)c2ccccc21 (configuration not stated) | 24%
Nc1ccc(Br)c2cccnc12 | 11.4%
Cc1ccc(NC(=O)CCC(=O)OCC(=O)c2ccc(-c3ccccc3)cc2)cc1 | -1.75%
Nc1nnc(CC(=O)N/N=C/c2cc([N+](=O)[O-])cc(Br)c2O)s1 | 30% (active)
O=C(/C=C/c1ccco1)NC(=S)Nc1cc(-c2nc3ccccc3s2)ccc1Cl | 3.15%
O=c1c2cc(N3CCOCC3)ccc2[nH]c(=S)n1Cc1ccccn1 | 56.3% (active)
CC1=CC2(O)OCCN(CCO)C2=CC1=O (configuration not stated) | 4.6%

SMILES | inhibition
O=C(Nc1cccc2cccc(NC(=O)c3ccco3)c12)c1ccco1 | -6.45%
CN(Cc1ccco1)C(=O)c1cc2c(s1)-c1ccc(Cl)cc1S(=O)(=O)C2 | -9.15%
COc1ccc(OC)c(-n2c(-c3cc(-c4ccco4)[nH]n3)n[nH]c2=S)c1 | 7.95%
O=C(Nc1ccc(N2C(=O)C3C4C=CC(C4)C3C2=O)cc1)Nc1cccnc1 (configuration not stated) | 16.1%
CN(C)c1cc(Nc2cccc(O)c2)c([N+](=O)[O-])c2nonc12 | -1.05%
CC(=O)NC1C(=O)N(CCN2CCOCC2)c2ccc(Br)cc21 (configuration not stated) | 32.2% (active)
CC1=NN(c2ccccc2)C(=O)/C1=C\c1ccc(Br)s1 | -10.7%
COc1cccc(-c2[nH]nc3c2C(c2ccsc2)C(C#N)=C(N)O3)c1 (configuration not stated) | -11%
O=C(Nc1cccc2nsnc12)c1ccc(-c2ccc(Br)cc2)o1 | 22.6%
COc1ccc(Br)cc1CNc1ccc(O)cc1 | -15.2%
CC(=O)c1cccc(NC(=S)Nc2cccc3ccccc23)c1 | 0.85%
Nc1c(C(=O)NCc2ccco2)c2nc3ccccc3nc2n1CCc1ccccc1 | 11%
COc1ccc(NC(=S)Nc2ccc3nccnc3c2)cc1 | 8.85%
COc1cc2c(-c3ccc(O)cc3)nc3c(c(C)nn3-c3ccccc3)c2cc1OC | 9.45%
O=[N+]([O-])c1ccc(C2Nc3cccc4cccc(c34)N2)cc1 | -5.1%
COC(=O)c1cc2c(C)[nH]c(C)c2cc(C(=O)OC)c1=O | 3.75%
CCc1ccc(NC(=S)Nc2cccc3cnccc23)cc1 | 3.45%
Cc1nn(-c2ccccc2)c2sc(C(=O)NNC(=O)COc3ccccc3)cc12 | 10.2%
C=CCN1C(=O)N(CC=C)c2cccc3cccc1c23 | -6.45%
C=CCNC(=O)c1c(N)n(-c2cccc(S(N)(=O)=O)c2)c2nc3ccccc3nc12 | 33% (active)
